Reference: article PMC5540273 (PLoS ONE, 2017)
Where “and” joins values, the source holds several entries; their conditions need not be identical. Identical values can stand only once. Like-named read-outs stand apart in the source and are kept apart here.

Legend:
TAOK2 = settings: concentration: 1 μM, replicates: in singlicate; n = 1
TAOK3 = settings: concentration: 1 μM, replicates: in singlicate, n = 1
TBK1 = settings: concentration: 1 μM, replicates: in singlicate, n = 1
TEC = settings: concentration: 1 μM, replicates: in singlicate, n = 1
TESK1 = settings: concentration: 1 μM, replicates: in singlicate, n = 1
TGFBR1 = settings: n = 1
TGFBR2 = settings: concentration: 1 μM, replicates: in singlicate, n = 1
TIE1 = settings: concentration: 1 μM, replicates: in singlicate, n = 1
TIE2 = system: T1, TIE2; settings: concentration: 1 μM, replicates: in singlicate, n = 1
T1 construct: gene TEK

TLK1 = settings: concentration: 1 μM, replicates: in singlicate, n = 1
[1] = concentration: 1 μM, replicates: in singlicate
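Note: KINOMEscan kinase panel screen.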

Row | Compound | %Inh (TAOK2) | %Inh (TAOK3) | %Inh (TBK1) | %Inh (TEC) | %Inh (TESK1) | %Inh (TGFBR1; [1]) | %Inh (TGFBR2) | %Inh (TIE1) | %Inh (TIE2) | %Inh (TLK1) | %Inh (TGFBR1; 1 µM) | %Inh (TAOK3; 1 µM) | %Inh (TBK1; 1 µM) | %Inh (TESK1; 1 µM) | %Inh (TIE1; 1 µM) | %Inh (TLK1; 1 µM) | %Inh (TEC; 1 µM) | %Inh (TGFBR1; concentration: 1 μM, replicates: in singlicate, 1 µM) | %Inh (TGFBR2; 1 µM) | %Inh (TIE2; 1 µM)
1 | O=C(NCCNc1ccnc(Nc2ccc(F)cc2)n1)Nc1ccccc1F [GSK1379880] | 0% | 0% | 6% | 14% | 0% | 0% | 0% | 0% | 0% | 2% | – | – | – | – | – | – | – | – | – | –
2 | Nc1nc(-c2ccc3c(N)n[nH]c3c2)cc(N2CCCC2)n1 [GSK2227430] | 0% | 0% | 18% | 0% | 2% | 0% | 0% | 0% | 0% | 3% | – | – | – | – | – | – | – | – | – | –
3 | Cc1c(Cn2c(C)nn3c(=O)cc(N4CCOC(C)C4)nc23)cccc1C(F)(F)F (stereo not drawn) [GSK2344444] | 0% | 0% | 0% | 0% | 0% | 0% | 0% | 7% | 0% | 0% | – | – | – | – | – | – | – | – | – | –
4 | c1ccc(-c2cc(-c3c[nH]nc3-c3ccccn3)ccn2)cc1 [GW576604] | 0% | 0% | 5% | 0% | 9% | – | 62% | 0% | 0% | 1% | 75% | – | – | – | – | – | – | – | – | –
5 | CCCCCc1nc2c(N)ncnc2n1CCCCC [SKF-97255] | 18% | 0% | 42% | 6% | 14% | 3% | 11% | 0% | 19% | 0% | – | – | – | – | – | – | – | – | – | –
6 | O=C(NCCCN1CCOCC1)c1cccc(Nc2nccc(Nc3ccc(Oc4ccccc4)cc3)n2)c1 [GW663929] | 0% | 0% | 26% | 70% | 0% | 0% | 7% | 11% | 0% | 18% | – | – | – | – | – | – | – | – | – | –
7 | NCCNS(=O)(=O)c1ccc(-c2ccnc3[nH]ccc23)cc1 [GSK977617] | 0% | – | – | 0% | – | 0% | 0% | – | 0% | – | – | 0% and 2% | 27% and 24% | 14% and 13% | 32% and 23% | 36% and 13% | – | – | – | –
8 | N#Cc1ccc(-c2cc(-c3c[nH]nc3-c3ccccn3)ccn2)cc1 [GW693028] | 0% | 0% | 6% | 44% | 23% | – | 83% | 0% | 0% | 0% | 87% | – | – | – | – | – | – | – | – | –
9 | CC(C)Oc1ccc2c(-c3ccnc(Nc4ccc(N5CCN(C)CC5)cc4)n3)cnn2n1 [GW696155] | 79% | 70% | 97.9% | 0% | 12% | 29% | 35% | 80% | 0% | 95.3% | – | – | – | – | – | – | – | – | – | –
10 | N#Cc1c(N2CCOCC2)sc(-c2ccn[nH]2)c1-c1ccc(Cl)cc1 | 0% | 0% | 12% | 12% | 0% | 19% | 0% | 0% | 5% | 11% | – | – | – | – | – | – | – | – | – | –
11 | CN1c2ccc(CNc3ccc(F)cc3)cc2-c2c(cnn2C)S1(=O)=O | 23% | 0% | 0% | 0% | 0% | 0% | 0% | 0% | 0% | 16% | – | – | – | – | – | – | – | – | – | –
12 | Cn1cc(-c2ccc3c(c2)CCN3C(=O)Cc2ccccc2Cl)c2c(N)ncnc21 [GSK2608885] | 0% | 47% | 14% | 100% | 43% | 8% | 23% | 96% | 97.4% | 29% | – | – | – | – | – | – | – | – | – | –
13 | NS(=O)(=O)c1cccc(-c2ccc3nccc(-c4cccc(S(N)(=O)=O)c4)c3c2)c1 [GW867253] | 31% | 6% | 15% | 0% | 7% | 0% | 0% | 5% | 0% | 3% | – | – | – | – | – | – | – | – | – | –
14 | Cc1nnc(-c2ccc3ncc(-c4ccc(S(C)=O)cc4)n3c2)o1 (stereo not drawn) | 0% | 0% | 15% | 7% | 0% | 9% | 0% | 5% | 6% | 23% | – | – | – | – | – | – | – | – | – | –
15 | COC(=O)Nc1nc2cc(Oc3ccc(NC(=O)Nc4cc(F)ccc4F)cc3)ccc2[nH]1.Cl [GW701424] | 0% | 0% | 9% | 0% | 73% | 27% | 0% | 93.2% | 73% | 0% | – | – | – | – | – | – | – | – | – | –
16 | Cl.Oc1cccc(Nc2ccnc3cc(-c4ccncc4)ccc23)c1 [GW494601] | 0% | 0% | 9% | 1% | 16% | 76% | 99.5% | 50% | 48% | 0% | – | – | – | – | – | – | – | – | – | –
17 | Fc1ccc(-c2ncn(CCCN3CCOCC3)c2-c2ccccn2)cc1 [SB-211742] | 5% | 0% | 21% | 0% | 0% | 52% | 6% | 0% | 27% | 0% | – | – | – | – | – | – | – | – | – | –

Row | Compound | %Inh (TAOK2) | %Inh (TAOK3) | %Inh (TBK1) | %Inh (TEC) | %Inh (TESK1) | %Inh (TGFBR1; [1]) | %Inh (TGFBR2) | %Inh (TIE1) | %Inh (TIE2) | %Inh (TLK1) | %Inh (TGFBR1; 1 µM) | %Inh (TAOK3; 1 µM) | %Inh (TBK1; 1 µM) | %Inh (TESK1; 1 µM) | %Inh (TIE1; 1 µM) | %Inh (TLK1; 1 µM) | %Inh (TEC; 1 µM) | %Inh (TGFBR1; concentration: 1 μM, replicates: in singlicate, 1 µM) | %Inh (TGFBR2; 1 µM) | %Inh (TIE2; 1 µM)
18 | CCc1nc(-c2cccc(C)c2)c(-c2ccnc(NCc3ccccc3)c2)s1 | 0% | 0% | 13% | 9% | 0% | 2% | 0% | 13% | 0% | 22% | – | – | – | – | – | – | – | – | – | –
19 | Cc1cccc(-c2nc(Nc3ccc4ncsc4c3)c3ccccc3n2)n1 [GW867588] | 0% | 6% | 0% | 0% | 0% | – | 0% | 0% | 0% | 0% | 55% | – | – | – | – | – | – | – | – | –
20 | O=C1Cc2cc(Nc3nc(NCc4cccc(S(=O)(=O)C(F)(F)F)c4)ncc3C(F)(F)F)ccc2N1 | 0% | 0% | 0% | 0% | 0% | 0% | 2% | 0% | 0% | 0% | – | – | – | – | – | – | – | – | – | –
21 | COc1ccc(Nc2ncc(C#N)c(Nc3ccccc3C(N)=O)n2)cc1N1CCN(C)CC1.Cl [GSK1558669] | 51% | 91.3% | 99.5% | 93.5% | 67% | 46% | 27% | 98.5% | 97.2% | 96.2% | – | – | – | – | – | – | – | – | – | –
22 | O=C(Nc1n[nH]c2cc(-c3cccc(F)c3)ccc12)C1CC1 [SB-735464] | 32% | 8% | 10% | 0% | 17% | 5% | 0% | 0% | 16% | 16% | – | – | – | – | – | – | – | – | – | –
23 | CN(C(=O)c1ccc(-c2cc(-c3c[nH]nc3-c3ccccn3)ccn2)cc1)C1CCOCC1 [GW810083] | 0% | 0% | 0% | 0% | 1% | – | 21% | 0% | 1% | 0% | 77% | – | – | – | – | – | – | – | – | –
24 | O=c1cc(N2CCOCC2)nc2n(Cc3cccc(C(F)(F)F)c3)ccn12 [GSK2297543] | 0% | 0% | 24% | 0% | 18% | 0% | 0% | 0% | 0% | 12% | – | – | – | – | – | – | – | – | – | –
25 | Nc1nccc(-c2c(-c3ccc(F)cc3)ncn2C2CCN(CC(F)(F)F)CC2)n1 [SB-236560] | 0% | 0% | 0% | 8% | 0% | 32% | 6% | 25% | 0% | 11% | – | – | – | – | – | – | – | – | – | –
26 | CCc1ccnc(/C=C/c2n[nH]c3cc(Sc4ccccc4C(=O)NC)ccc23)c1 | 100% | 0% | 0% | 3% | 8% | 0% | 0% | 48% | 8% | 0% | – | – | – | – | – | – | – | – | – | –
27 | C[C@@H](Oc1cc(-n2cnc3ccc(NC(=O)NC(C)(C)C)cc32)sc1C(N)=O)c1ccccc1Cl [GSK346294] | 2% | 0% | 27% | 20% | 0% | 0% | 4% | 3% | 0% | 21% | – | – | – | – | – | – | – | – | – | –
28 | CC(C)(CN)c1nc(-c2ccc(Cl)c(O)c2)c(-c2ccncc2)[nH]1.O=C(O)C(F)(F)F [SB-477794] | 0% | – | – | – | – | – | – | – | – | – | – | 6% and 0% | 0% and 5% | 100% and 56% | 1% and 0% | 20% and 11% | 13% and 0% | 98.8% and 96.2% | 99.2% and 99.6% | 3% and 22%
29 | O=C(c1ccc(-c2cc(-c3c[nH]nc3-c3ccccn3)ccn2)cc1)N1CCOCC1 [GW812171] | 33% | 2% | 31% | 16% | 11% | – | 11% | 0% | 1% | 0% | 90.7% | – | – | – | – | – | – | – | – | –
30 | Cc1cccc(Cn2ccn3c(=O)cc(N4CCOCC4)nc23)c1 [GSK2297542] | 5% | 0% | 10% | 11% | 39% | 3% | 0% | 0% | 0% | 16% | – | – | – | – | – | – | – | – | – | –
31 | COc1ccc(Nc2nccc(N3CCC(NC(=O)Nc4cc(C)ccc4C)C3)n2)cc1 (stereo not drawn) [GSK1379741] | 0% | 0% | 0% | 20% | 14% | 0% | 0% | 0% | 0% | 0% | – | – | – | – | – | – | – | – | – | –
32 | COc1cc2c(cc1OC[C@@H](O)CO)ncc1c3ccc(C#N)cc3[nH]c21 | 0% | 0% | 68% | 0% | 0% | 23% | 0% | 0% | 0% | 11% | – | – | – | – | – | – | – | – | – | –
33 | O=c1cc(N2CCOCC2)nc2n(Cc3cccc4ccccc34)ccn12 [GSK2333389] | 0% | 0% | 0% | 0% | 0% | 17% | 1% | 11% | 0% | 0% | – | – | – | – | – | – | – | – | – | –
